Screening data: PubChem, National Center for Advancing Translational Sciences (NCATS)
In the library only some 3.2% were active in any assay of this set; here they are far more common.
GLP1R cytotox = qHTS of GLP-1 Receptor Inverse Agonists: Cytotox Screen; Potency, µM (top dose mostly 38.3 µM), for inactives: top-dose activity change, negative = inhibition, actives largely listed as inhibitors; HEK293 cAMP-luciferase reporter cells, luminescence, 24 h; AID 624418, 2012; hit rate 0.13% among 410,000;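 note: loss of luciferase light is scored as toxicity; % is set by controls: 0 for no effect and ±100 for the full control effect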
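To flag toxic compounds, the library was rerun on cells for 24 hr at 37 deg C and 5% CO2. Viability-linked luminescence was captured 12 min after adding luciferase detection reagent.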
GLP-1R inv ag = qHTS of GLP-1 Receptor Inverse Agonists (Inhibition Mode); Glucagon-like peptide 1 receptor (Homo sapiens), P43220; HEK293 GLP-1R CRE-luciferase, luminescence, 24 h; GLP-1R form is constitutively active; Potency, µM (top dose mostly 38.3 µM), for the others: at the highest dose activity change, negative = inhibition, actives largely listed as inhibitors; hit rate 1.6% among 410,000; note: % is set by controls: 0 for no effect and ±100 for the full control effect; nearly all actives have a fitted effect of over 55% in size
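Inverse agonism was detected as reduced cAMP-driven luciferase luminescence after 24 h compound treatment. The cells were HEK293 clones expressing constitutively active human GLP-1R with the reporter. Reporter-only and GPR119 cell lines served as counterscreen controls.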
GLP1R ag = qHTS of GLP-1 Receptor Agonists; Glucagon-like peptide 1 receptor (Homo sapiens), P43220; HEK293 GLP-1R CRE-luciferase, luminescence, 4-6 h; cells express a hypersensitive GLP-1R form; Potency, µM (doses to about 45.6 µM), for inactives: at the highest dose activation, usual class: activators; hit rate 0.007% among 380,000; AID 624172, 2012; note: % of control where 0% means no effect
ClpP mod = qHTS Assay for Activators of ClpP. ATP-dependent Clp protease proteolytic subunit (Bacillus subtilis (strain 168)), P80244. purified B. subtilis ClpP, FRET peptide cleavage, 20 min. Potency, µM (titrated, usually from 57.5 µM), for the others: at the top dose activity change, negative = active. hit rate 1.9% among 340,000. AID 651965, 2013; active = well fitted falling curve with a large enough effect; inconclusive = small, poorly fitted or top-dose-only effect; inactive = no such curve, though single readings can be large or run the other way; note: the source files actives as falling curves though it sought activators and does not explain the sign; nearly all actives have a fitted effect of over 65% in size
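ClpP 10 microg/mL final, pH 8 Tris/KCl buffer with BSA, glycerol, Tween-20; compound pinned in; FRET-FV substrate; RT 20 min; Ex320/Em430; ΔFRET vs ADEP 5.8 microM, DMSO, no enzyme.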
Active calls of the source: *; ? = inconclusive; · = no result shown. Unless noted, calls come from the whole dose curve; as a rule, active = well fitted curve in the direction sought with a large enough effect; inconclusive = small, poorly fitted or top-dose-only effect, or another doubt; inactive = no such curve, though single readings can be large; an effect the other way counts as inactive or inconclusive. Potency is the fitted concentration of half-maximal effect.

SMILES | GLP1R cytotox | GLP-1R inv ag | GLP1R ag | ClpP mod
Cc1cccc(C(=O)NCc2ccc(S(N)(=O)=O)cc2)c1[N+](=O)[O-] | 3.7% | 7.0% | -1.0% | 28.2µM*
Cc1c(C(=O)N2CCC2)oc2c(F)cccc12 | 10.3% | 10.9% | 7.6% | 12.6µM*
CC(=O)Nc1cccc(NC(=O)Cc2cccs2)c1 | 2.2% | 4.7% | -2.9% | 3.3%
COc1c(Cl)cc(C(=O)Nc2ccccc2-c2ccccc2)cc1Cl | 8.1% | 10µM* | -12.3% | ?
Cc1cc(NC(=O)c2cc(-c3ccc(C)s3)nc3ccccc23)no1 | 4.7% | -6.7% | 0.3% | 5.2%
CCc1nc2cccnc2n1-c1ccc(CC(=O)Nc2ccc(C)cc2)cc1 | 15.0% | 9.2% | · | -1.0%
COc1cccc(NC(=O)c2cccc3c(=O)c4c([nH]c23)CCCC4)c1 | 9.1% | 15.6% | · | -1.9%
COCCCNCCOCCOc1ccc(Cl)cc1C(C)(C)C | ? | 3.55µM* | -13.6% | -4.8%
Cc1ccc(-n2ncc(C(=O)N3CCN(c4cccc(C)c4C)CC3)c2C2CCNCC2)c(C)c1 | -24.2% | ? | -7.9% | -0.4%
CC1CCCCN1C(=O)Cn1ncc2c3ccccc3n(Cc3ccccc3F)c2c1=O (centres undefined) | 0.6% | ? | · | -13.5%
COc1ccc(C2(O)CCN(CC(=O)Nc3nc(-c4ccccc4)cs3)CC2)cc1 | -18.0% | 7.08µM* | -1.0% | -0.7%
Cc1ccc(C(=O)NC2CCCCCCC2)c(Cl)c1 | 5.8% | 3.98µM* | -0.4% | 0.6%
CCc1nn2c(=O)cc(COC(=O)c3cccc(NC(=O)CCc4ccccc4)c3)nc2s1 | 7.4% | 0.1% | · | 31.6µM*
COc1cc(NC(=O)CSc2nc(=O)n(CCCN3CCOCC3)c3c2CCC3)cc(OC)c1 | 11.5% | 3.1% | 0.4% | 25.1µM*
CCCCCCCCCCCCCCCC(=O)O[C@H]1[C@@H](O)[C@@H](O)[C@@H]([C@H](NC(=O)[C@@H]2C[C@@H](CCC)CN2C)[C@H](C)Cl)O[C@@H]1SC | · | · | -1.2% | ·
O=C(C1CCC(Cn2c(=O)[nH]c3ccccc3c2=O)CC1)N1CCN(c2ccccc2)CC1 (centres undefined) | 2.0% | -28.9% | 3.1% | -1.1%
CCOC(=O)c1[nH]c(C)c(C(=O)N2CCc3c([nH]c4ccccc34)C2c2ccccn2)c1C (centres undefined) | -19.3% | 11.2µM* | 6.6% | 0.9%
CSc1ccccc1CNC(=O)C1(C)CCCN1CC(C)C (centres undefined) | 2.8% | ? | -6.2% | 1.4%
COc1ccc(CN(C)C(=O)c2cc(-c3ccccc3)nc3ccc(C)cc23)c(OC)c1 | ? | 5.62µM* | -0.2% | ?
CCS(=O)(=O)NCCc1csc2nc(-c3ccc(C)cc3)nn12 | 0.3% | 31.8% | · | -0.4%
Cc1[nH]c2ccccc2c1Cc1nnc(SCc2ccccc2)o1 | -24.5% | 11.2µM* | 9.2% | -1.3%
CCC(C)NC(=O)c1ccc2c(c1)N=C(C)c1cc(C)ccc1S2 (centres undefined) | ? | ? | 0.4% | -4.2%
CCOc1ccc(CNC(=O)Cn2c(=O)c3cccn3c3ccc(F)cc32)cc1OC | -0.7% | 10.3% | · | ?
Cc1ccc(NC(=O)C2CCN(C(=O)c3sc4nc[nH]c(=O)c4c3C)CC2)cc1F | -1.7% | -9.2% | · | -2.9%
CCNc1nc(NC(C)C)nc(SCCOC(=O)c2ccccc2)n1 | 1.1% | 10µM* | ? | 0.2%
SMILES | GLP1R cytotox | GLP-1R inv ag | GLP1R ag | ClpP mod
COCCn1c(-c2ccc(NC(C)=O)cc2)nc2c1c(=O)[nH]c(=O)n2CC(C)C | -13.8% | 37.6% | 14.3% | ·
CCn1c(SCc2ccccc2)nnc1C1CCN(S(=O)(=O)c2ccc(OC)cc2)CC1 | -0.5% | -22.3% | -4.9% | -0.9%
COc1ccccc1N(C)S(=O)(=O)c1ccc(Cl)c(C(=O)OCc2c(C)noc2C)c1 | 3.5% | 10µM* | 17.0% | ·
Cc1ccc(-n2nc(C)c3c(C)cc(=O)[nH]c32)cc1 | 0.7% | 0.0% | 0.2% | 28.2µM*
CCOC(=O)[C@H]1[C@H]2COc3ccc(C)cc3[C@@H]2N2C(=O)c3cc(F)c(F)cc3NC(=O)[C@@]12C | -16.3% | ? | -0.3% | -4.7%
CCN1CCOC(=O)C1CC(=O)Nc1cc(Cl)ccc1C (centres undefined) | -4.1% | -1.8% | · | -2.3%
COCCCNC(=O)CSc1nc(-c2ccccc2)[nH]c1-c1ccc(C)cc1 | 3.6% | -13.2% | · | 25.1µM*
COc1cccc(-c2c(-c3ccccc3OC)ncn2Cc2cccc(-c3ccccc3)c2)c1 | ? | ? | · | 28.2µM*
O=C(COc1ccc(F)cc1)Nc1ccc2nc(SCc3ccccc3)sc2c1 | 5.5% | 16.8% | · | -5.8%
COc1ccccc1C1C=C(c2ccc(Cl)cc2)Nc2nc(-c3ccc(Cl)cc3)nn21 (centres undefined) | 131.6% | ? | · | -8.4%
CCCSc1ccc2nc(-c3ccccc3)cn2c1 | -0.7% | 2.51µM* | -29.4% | 22.4µM*
CCOc1ccccc1CN1CCN(C2CCN(c3ccccc3F)CC2)CC1CCO (centres undefined) | -3.8% | 11.2µM* | 1.9% | ·
O=C(Oc1cccc2cccnc12)c1cccs1 | -5.9% | ? | 28.7% | -6.8%
COc1ccc(/C=C2\SC(=S)N(CCC(=O)NCCCN3CCOCC3)C2=O)cc1 | ? | ? | -1.0% | -1.9%
C(=Nc1ccc2ccccc2n1)c1ccccn1 | · | · | · | 4.7%
Cc1ccc(N(CC(=O)Nc2ccc(C)c(F)c2)S(=O)(=O)c2c(C)n[nH]c2C)cc1 | -11.1% | ? | -1.4% | 0.8%
O=C(c1ccccc1F)N1CCN(Cc2ccc3c(c2)OCO3)CC1 | 13.6% | -14.3% | -6.6% | -0.6%
CC(/C=C1\SC(=S)N(CCC(=O)Nc2ccccc2O)C1=O)=C\c1ccccc1 | -4.4% | 5.62µM* | -13.4% | 0.4%
Nc1cc(C(=O)OCC(=O)NC(c2ccccc2)c2ccccc2)ccc1Cl | -6.9% | 15.3% | -23.0% | 25.1µM*
CCOc1ccc(Nc2nc(N)nc(CCl)n2)cc1 | ? | 5.01µM* | ? | 1.1%
Cc1ccc2[nH]cc(C(c3ccccc3)c3ccc(C)s3)c2c1 (centres undefined) | ? | ? | · | -5.1%
CCOC(=O)c1ccccc1NCN1C(=O)CSC1=O | -9.6% | 1.4% | -7.6% | 28.2µM*
Cn1c(=O)[nH]c(=O)c2c1nc(N1CCCCC1)n2CCSc1nc2ccccc2o1 | 0.5% | -17.6% | 27.2% | 0.6%
Cc1cc(Br)ccc1NC(=O)CCS(=O)(=O)c1cccc2nsnc12 | 6.6% | -23.8% | 0.5% | -5.7%
CS(=O)(=O)c1ccc(/C=C2\C=Cc3ccccc32)cc1 | · | · | · | -0.8%
CCOc1ccc(-c2[nH]ncc2-c2ccccc2)c(O)c1 | -2.6% | 10µM* | 4.7% | -18.6%
CCC(=O)N1CCN(c2nc(CC)nc3sc4c(c23)CCCC4)CC1 | 14.1% | ? | 20.7% | -0.7%
COc1ccc(NC(=O)c2ccc(CN3C(=O)CCn4nc(C)cc43)cc2)c(OC)c1 | 0.5% | 0.5% | · | 1.9%
